In PubChem BioAssay AID1159580 (chemical genetic matrix, 2015):
Out of some 5,500 compounds screened, about 2,000 (36%) were called active. Roughly 18% stayed inconclusive and do not appear here. Rule as the data show it: active = normalized growth mostly below about 0.91 (no sharp cut-off); inconclusive = no clear call, values can overlap the other calls; inactive = mostly above about 0.92. Some of the results follow.

Assay: chemical genetic growth profiling, strain panel (AID 1159580);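 also: tested at 20 µM; growth read once vehicle control cultures reached saturation at 30 °C; 1 = growth at the plate median or of vehicle wells; lower values mean less growth of the strain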
Settings: growth OD

Measured: normalized growth

CC1=CC(=O)C2=C(C)CC(O)C3C(C)C(=O)OC3C12 (stereo not drawn)
inactive: S. cerevisiae deletion strains, locus YBR021W, strain FUR4, hits give low values 1.01 | S. cerevisiae deletion strains, locus YBR229C, strain ROT2, hits give low values 1 | S. cerevisiae deletion strains, locus YCL029C, strain bik1, hits give low values 1.02 | S. cerevisiae deletion strains, locus YDL035C, strain GPR1, hits give low values 1.03 | S. cerevisiae deletion strains, locus YDL074C, strain BRE1, hits give low values 1.06 | S. cerevisiae deletion strains, locus YDL101C, strain DUN1, hits give low values 1.01 | S. cerevisiae deletion strains, locus YDL185W, strain tfp1, hits give low values 1.02 | S. cerevisiae deletion strains, locus YDL192W, strain arf1, hits give low values 1.01 | S. cerevisiae deletion strains, locus YDR101C, strain arx1, hits give low values 1.06 | S. cerevisiae deletion strains, locus YDR162C, strain NBP2, hits give low values 0.989 | S. cerevisiae deletion strains, locus YDR318W, strain mcm21, hits give low values 0.994 | S. cerevisiae deletion strains, locus YDR388W, hits give low values 1.02 | S. cerevisiae deletion strains, locus YDR502C, strain sam2, hits give low values 1.04 | S. cerevisiae deletion strains, locus YEL061C, strain CIN8, hits give low values 1 | S. cerevisiae deletion strains, locus YER110C, hits give low values 1.02 | S. cerevisiae deletion strains, locus YER155C, strain BEM2, hits give low values 1 | S. cerevisiae deletion strains, locus YER167W, strain BCK2, hits give low values 1 | S. cerevisiae deletion strains, locus YGL078C, strain dbp3, hits give low values 1.03 | S. cerevisiae deletion strains, locus YGL086W, strain mad1, hits give low values 1.04 | S. cerevisiae deletion strains, locus YGL248W, strain PDE1, hits give low values 0.997 | S. cerevisiae deletion strains, locus YGR135W, strain pre9, hits give low values 1.02 | S. cerevisiae deletion strains, locus YGR229C, strain SMI1, hits give low values 1.01 | S. cerevisiae deletion strains, locus YGR252W, strain gcn5, hits give low values 0.969 | S. cerevisiae deletion strains, locus YHR030C, strain SLT2, hits give low values 0.999 | S. cerevisiae deletion strains, locus YHR079C, strain IRE1 (second series), hits give low values 1.02 | S. cerevisiae deletion strains, locus YHR094C, strain hxt1, hits give low values 1.01 | S. cerevisiae deletion strains, locus YHR129C, strain ARP1, hits give low values 1.01 | S. cerevisiae deletion strains, locus YHR200W, strain rpn10, hits give low values 1.02 | S. cerevisiae deletion strains, locus YIL066C, strain RNR3, hits give low values 0.993 | S. cerevisiae deletion strains, locus YIL073C, strain SPO22, hits give low values 1.08 | S. cerevisiae deletion strains, locus YIL125W, strain kgd1, hits give low values 1.03 | S. cerevisiae deletion strains, locus YIR030C, strain dcg1, hits give low values 1.01 | S. cerevisiae deletion strains, locus YJL095W, strain BCK1, hits give low values 0.985 | S. cerevisiae deletion strains, locus YJL134W, strain LCB3, hits give low values 0.996 | S. cerevisiae deletion strains, locus YJL168C, strain set2, hits give low values 1.01 | S. cerevisiae deletion strains, locus YJL187C, strain SWE1 (second series), hits give low values 0.997 | S. cerevisiae deletion strains, locus YJR043C, strain POL32, hits give low values 1.01 | S. cerevisiae deletion strains, locus YJR075W, strain HOC1, hits give low values 0.992 | S. cerevisiae deletion strains, locus YKL009W, strain mrt4, hits give low values 1.01 | S. cerevisiae deletion strains, locus YKL068W, hits give low values 0.999 | S. cerevisiae deletion strains, locus YKL085W, strain MDH1 (second series), hits give low values 0.992 | S. cerevisiae deletion strains, locus YKL085W, strain MDH1, hits give low values 0.992 | S. cerevisiae deletion strains, locus YKL190W, strain CNB1, hits give low values 1.01 | S. cerevisiae deletion strains, locus YKR001C, strain vps1, hits give low values 1.05 | S. cerevisiae deletion strains, locus YLR039C, strain RIC1, hits give low values 1.07 | S. cerevisiae deletion strains, locus YLR058C, strain SHM2, hits give low values 0.99 | S. cerevisiae deletion strains, locus YLR102C, strain apc9, hits give low values 1.02 | S. cerevisiae deletion strains, locus YLR262C, strain YPT6, hits give low values 1.04 | S. cerevisiae deletion strains, locus YLR268W, strain sec22, hits give low values 1.07 | S. cerevisiae deletion strains, locus YLR330W, strain CHS5, hits give low values 1.01 | S. cerevisiae deletion strains, locus YLR342W, strain FKS1 (second series), hits give low values 1.06 | S. cerevisiae deletion strains, locus YLR371W, strain rom2, hits give low values 1.05 | S. cerevisiae deletion strains, locus YLR418C, strain cdc73, hits give low values 1.01 | S. cerevisiae deletion strains, locus YML016C, strain PPZ1, hits give low values 1 | S. cerevisiae deletion strains, locus YML032C, strain rad52, hits give low values 0.988 | S. cerevisiae deletion strains, locus YML124C, strain tub3, hits give low values 1.01 | S. cerevisiae deletion strains, locus YMR078C, strain ctf18, hits give low values 1.03 | S. cerevisiae deletion strains, locus YMR223W, strain ubp8, hits give low values 0.99 | S. cerevisiae deletion strains, locus YMR307W, strain GAS1, hits give low values 1.02 | S. cerevisiae deletion strains, locus YNL067W, strain RPL9B, hits give low values 1 | S. cerevisiae deletion strains, locus YNL153C, strain GIM3, hits give low values 0.999 | S. cerevisiae deletion strains, locus YNL233W, strain BNI4, hits give low values 1 | S. cerevisiae deletion strains, locus YNL250W, strain rad50, hits give low values 1.03 | S. cerevisiae deletion strains, locus YNL271C, strain bni1, hits give low values 1.02 | S. cerevisiae deletion strains, locus YNL298W, strain CLA4, hits give low values 1.01 | S. cerevisiae deletion strains, locus YNL307C, strain MCK1, hits give low values 1.03 | S. cerevisiae deletion strains, locus YNL322C, strain KRE1, hits give low values 1 | S. cerevisiae deletion strains, locus YNR052C, strain pop2, hits give low values 1.01 | S. cerevisiae deletion strains, locus YOL006C, strain TOP1, hits give low values 1.13 | S. cerevisiae deletion strains, locus YOL012C, strain htz1 0.87 | S. cerevisiae deletion strains, locus YOL147C, strain pex11, hits give low values 1.03 | S. cerevisiae deletion strains, locus YOR061W, strain CKA2, hits give low values 1.01 | S. cerevisiae deletion strains, locus YOR069W, strain VPS5, hits give low values 1 | S. cerevisiae deletion strains, locus YOR136W, strain idh2, hits give low values 1.03 | S. cerevisiae deletion strains, locus YOR144C, strain elg1, hits give low values 1.01 | S. cerevisiae deletion strains, locus YOR184W, strain ser1, hits give low values 1.06 | S. cerevisiae deletion strains, locus YOR316C, strain cot1, hits give low values 1.01 | S. cerevisiae deletion strains, locus YPR119W, strain clb2, hits give low values 1.02 | S. cerevisiae deletion strains, locus YPR141C, strain kar3, hits give low values 1 | S. cerevisiae deletion strains, locus YPR163C, strain tif3, hits give low values 1.01 | S. cerevisiae deletion strains, locus YPR167C, strain met16, hits give low values 1.03 | S. cerevisiae deletion strains, strain wtn01, hits give low values 1.08 | S. cerevisiae strains, strain wild type, hits give low values 0.998
